Bioassay records (PubChem)
PME-1 primary – PME-1 (human) inhibition; Q9Y570; recombinant PME-1, FP-Rh probe fluorescence polarization; inhibition, % at 5.9 µM; actives 0.53% (n = 320,000); AID 2130;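 active = inhibition above the campaign mean of all compounds plus 3 SD, cut at about 26% in these data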;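 note: competitive labeling of PME-1 active site by serine hydrolase directed probe; 0% = PME-1 with DMSO and 100% = wells lacking PME-1 enzyme; inhibitors block probe labeling so polarization falls and inhibition rises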
Fam108B counter – counter-screen for RBBP9 inhibitors: inhibitors of mouse Fam108B; recombinant Fam108B, FP-Rh probe fluorescence polarization; inhibition, % at 9.51 µM; actives 0.33% (n = 300,000); AID 1947;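 active = inhibition above the screen mean inhibition plus 3 SD, computed separately per campaign, cut at about 18% in these data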;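 note: inhibitors lower polarization as less probe binds the enzyme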
PAFAH2 FP inh – PAFAH2 (human) inhibition; Q99487; recombinant PAFAH2, FP-rhodamine activity probe, fluorescence polarization; inhibition, % at 3.39 µM; actives 0.99% (n = 340,000); AID 492956;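 active = inhibition above the mean over all tested compounds plus 3 SD, cut at about 30% in these data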;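 note: inhibitors block probe labeling of enzyme so polarization drops; 0% = enzyme with DMSO and 100% = wells lacking PAFAH2 protein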
pPAFAH FP inh – inhibitors of human plasma PAF acetylhydrolase (pPAFAH) | Q13093 | recombinant pPAFAH, FP-rhodamine probe fluorescence polarization | inhibition, % at 3.39 µM | actives 1.5% (n = 330,000) | AID 463082;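 active = inhibition above the mean inhibition across the screen plus 3 SD, cut at about 25% in these data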;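 note: inhibitors block binding of the rhodamine activity-based probe so polarization drops; 0% = enzyme with DMSO and 100% = wells lacking pPAFAH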
Target sequence (Q13093 whole entry, looked up): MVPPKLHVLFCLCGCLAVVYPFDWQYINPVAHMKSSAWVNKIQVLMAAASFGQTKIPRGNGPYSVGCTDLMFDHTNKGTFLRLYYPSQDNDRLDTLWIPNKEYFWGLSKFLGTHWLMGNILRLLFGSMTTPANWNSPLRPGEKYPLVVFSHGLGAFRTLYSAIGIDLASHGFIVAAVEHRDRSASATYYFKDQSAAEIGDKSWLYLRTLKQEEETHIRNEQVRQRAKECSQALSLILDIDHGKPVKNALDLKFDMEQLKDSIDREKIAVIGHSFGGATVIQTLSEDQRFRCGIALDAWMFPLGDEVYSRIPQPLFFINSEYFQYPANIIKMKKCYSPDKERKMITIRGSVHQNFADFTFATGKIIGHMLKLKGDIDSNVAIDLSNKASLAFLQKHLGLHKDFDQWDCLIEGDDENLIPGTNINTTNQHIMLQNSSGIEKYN
PAFAH1B3 FP inh – inhibitors of human PAFAH1B3. recombinant PAFAH1B3, FP-rhodamine probe, fluorescence polarization. inhibition, % at 3.39 µM. actives 0.28% (n = 340,000). AID 492972;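 active = inhibition above the screen-wide average of all tested compounds plus 3 SD, cut at about 25% in these data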;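 note: 0% = enzyme with DMSO only and 100% = wells lacking PAFAH1B3 protein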
PAFAH1B2 FP inh – inhibitors of human PAFAH1B2. AID 492953. actives 1.2% (n = 340,000). inhibition, % at 3.39 µM. recombinant PAFAH1B2, FP-rhodamine activity probe, fluorescence polarization;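 active = inhibition above the mean of all tested compounds plus 3 SD, cut at about 24% in these data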;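 note: 0% = enzyme with DMSO and 100% = wells lacking PAFAH1B2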
PAFAH2 confirm – PAFAH2 (human) inhibition, confirmed; inhibition, % at 3.39 µM; actives 65% (n = 2,300); AID 493030; recombinant PAFAH2, FP-rhodamine activity probe, fluorescence polarization; shares compounds with PAFAH2 FP inh;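 active = mean inhibition over three repeats above a set limit taken from the earlier primary screen, cut at about 30% in these data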;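 note: inhibitor blocks binding of rhodamine activity probe so polarization falls; 0% = enzyme with DMSO and 100% = wells lacking PAFAH2 protein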
Active calls of the source: *; · = not tested or not shown. An excerpt weighted towards active compounds, which were near 2.8% of everything screened.

SMILES	PME-1 primary	Fam108B counter	PAFAH2 FP inh	pPAFAH FP inh	PAFAH1B3 FP inh	PAFAH1B2 FP inh	PAFAH2 confirm
Nc1nc(-c2cccc(Br)c2)cs1	12	-1	-3	5	8	8	·
COc1cc(/C=C/C(=O)OCC(=O)NCC2CCCO2)ccc1OCC#N (configuration not stated)	4	2	43*	4	2	4	30*
COc1cc(OC)c(N(C)S(=O)(=O)c2cccc(C(=O)OCC(=O)N(C)C3CCCCC3)c2)cc1Cl	·	·	40*	·	-7	0	27
Cc1cccc(NS(=O)(=O)c2ccc(C)c(NS(=O)(=O)c3cccs3)c2)c1	·	·	14	·	1	4	·
CCOCc1c(C(=O)OCC(=O)Nc2ccc(C)c(S(=O)(=O)N(C)C)c2)oc2ccccc12	7	-7	58*	2	4	6	45*
COc1cc(OC)cc(C(=O)NCC2CCCN(Cc3ccc(SC)cc3)C2)c1 (configuration not stated)	0	1	2	4	5	-1	·
COc1ccc(NC(=O)COC(=O)CC2CCCC2)cc1	·	·	58*	20	4	3	47*
COc1ccc(NC(=O)Nc2cccc3c2O[C@H](CN(C)C(=O)NC(C)C)[C@@H](C)CN([C@H](C)CO)C3=O)cc1	·	·	-10	4	15	-3	·
Cc1cc([N+](=O)[O-])nn1CC(=O)NNC(=S)Nc1ccc(F)cc1	-4	-5	-8	-5	-4	2	·
C=CCn1c(N)cc(=O)nc1SC(C)C(=O)Nc1cccc2ccccc12 (configuration not stated)	2	2	10	1	4	3	·
O=C(NCc1ccccc1)C12CC3CC(CC(C3)C1)C2	2	2	1	-6	13	12	·
COc1ccc(Br)c(C(=O)OCC(=O)N2CCc3ccccc32)c1	·	·	18	2	-5	2	·
COc1ccc(NC(=O)COC(=O)c2ccc(N3CCCC3=O)cc2)cc1	0	·	84*	1	0	2	67*
Cc1cc(=O)n2[nH]c(SCc3ccccc3Cl)nc2n1	-5	0	40*	21	6	4	28
COc1ccc(C(=O)OCC(=O)Nc2ccc(F)cc2F)cc1OC	-5	0	76*	10	5	4	72*
COc1ccc(CN2CCNC(=O)C2CC(=O)N2CCCCO2)c(OC)c1 (configuration not stated)	2	2	-7	-1	7	1	·
Cc1ccccc1NC(=O)COC(=O)c1ccc2c(c1)OCCO2	·	·	58*	·	2	2	52*
CC(C)n1c(N2CCN(C(=O)N3CCCCC3)CC2)nc2ccccc21	-2	1	33*	8	1	7	18
Cc1ccc(NC(=O)COC(=O)/C=C/c2cccs2)c(C)c1	6	-3	56*	7	12	2	42*
COCCn1c(SCc2nc3sc(C(=O)OC)c(C)c3c(=O)[nH]2)nc2ccccc21	2	-2	4	3	12	2	·
COc1ccc(C(=Cc2cc(OC)c(OC)cc2[N+](=O)[O-])C(=O)O)cc1	·	·	-1	·	8	0	·
O=c1cc(-c2ccc(Cl)cc2)[nH][nH]1	10	-3	-11	5	9	2	·
Cc1ccc(-c2nnc(COC(=O)c3ccco3)o2)cc1	3	0	12	2	3	9	·
O=C(COC(=O)/C=C/c1ccccc1[N+](=O)[O-])NC1CC1	-5	-4	36*	20	-4	7	23
COc1ccc(NC2c3ccccc3C(=O)N2c2cccnc2)cc1 (configuration not stated)	4	0	6	2	0	8	·
SMILES	PME-1 primary	Fam108B counter	PAFAH2 FP inh	pPAFAH FP inh	PAFAH1B3 FP inh	PAFAH1B2 FP inh	PAFAH2 confirm
CC(CCc1ccccc1)NC(=O)COC(=O)CC1CC2CCC1C2 (configuration not stated)	2	3	30*	19	5	15	20
CNCc1ccccc1Sc1cccc(O)c1	-2	0	-2	5	-2	4	·
O=C(COC(=O)c1ccc(Cl)nc1)Nc1ccc2c(c1)OCO2	0	0	53*	1	-1	-1	39*
Cc1sc2nc(C(C)(C)C)oc(=O)c2c1C	8	4	36*	9	-7	5	40*
COc1ccccc1NC(=O)CSc1nnc(Cc2cccs2)n1C	-7	-1	66*	1	5	3	1
CCOC(=O)C1=C(COC(=O)CCCOc2ccccc2)NC(=O)NC1C (configuration not stated)	·	·	5	·	9	3	·
COc1cc(NS(=O)(=O)c2ccc(N/C=C\C(=O)c3ccc(F)cc3)cc2)nc(OC)n1	-3	-3	9	2	7	3	·
CC(=O)C(Cc1ccccc1)NC(=O)COC(=O)c1cccc(C)c1[N+](=O)[O-] (configuration not stated)	·	·	36*	6	14	7	14
CCCCN(C(=N)N1CCCCC1)c1nc(C)c([N+](=O)[O-])c(=O)[nH]1	2	-1	4	3	10	0	·
Cc1cc(NC(=O)c2cnn3c(C(F)(F)F)cc(-c4ccccc4)nc23)no1	5	-2	30*	3	-7	2	16
O=C(COc1ccc2c3c(c(=O)oc2c1)CCC3)NCCCN1CCCC1=O	-1	0	0	3	7	1	·
O=C(COC(=O)/C=C/c1ccc(Cl)cc1)Nc1ccc2[nH]c(=O)[nH]c2c1	-16	-8	-30	-5	-5	-13	·
CN(C)S(=O)(=O)c1cccc(C(=O)OCC(=O)Nc2ccccc2OC(F)F)c1	4	1	33*	11	4	5	25
Cn1cccc1C(=O)OCC(=O)Nc1ccc2c(c1)OCCO2	·	·	49*	0	7	4	33*
Cc1[nH]c2ccc(C(=O)OCC(=O)Nc3cccc(S(N)(=O)=O)c3)cc2c1C	9	·	69*	2	-1	0	64*
O=C(Nc1ccc(O)cc1C(=O)O)c1cccc(Br)c1	8	-1	38*	0	9	5	21
O=C1C2C3C=CC(CC3)C2C(=O)N1c1ccccc1F (configuration not stated)	-2	-2	-10	-6	8	7	·
O=C(COC(=O)CC1CC2CCC1C2)NCc1ccccc1 (configuration not stated)	·	·	46*	22	14	13	29
N#CCC(=O)Nc1ccc(C(=O)OCC(=O)c2ccc3c(c2)OCO3)cc1	6	-1	6	19	1	-5	·
COc1cc2c(cc1OC)-c1cc(N3CCc4ccccc43)nc(=O)n1CC2	10	0	53*	-1	2	3	41*
